ChEMBL document CHEMBL3988442, “University of Dundee, Small-Polar-MMV Screening Library” (2021)
In all, about 48,000 compounds went through this assay and about 13,000 (27%) showed an effect of 50% or more. This is one part of the list.

System: Wolbachia pipientis
Experiment: Anti-Wolbachia Cell-Based Screen
Format: functional
Set-up: scale not given: in the data most compounds retested in dose-response had high values
Details: 5 µM

SMILES | Percent Effect [%]
COCc1n[nH]c2c1CN(Cc1ccccn1)C2.O=C(O)C(F)(F)F | -21.53
NC(=O)c1cnc(NC2CCN(c3ccccn3)CC2)c(Cl)c1 | -2.297
Cc1sc2nc(CCN)nc(N3CC(N4CCCCC4)C3)c2c1C | 3.569
CCOc1nnc(CN2CCC(c3nc4ccccc4[nH]3)CC2)s1 | -10.51
O=C(N1CCN(c2ccccc2O)CC1)C1(O)Cc2ccccc2C1 | -7.176
Cc1cc(C)n(CC2(CNC(=O)C(c3ccccc3F)N(C)C)CC2)n1 (centres undefined) | -12.38
CCc1c(C)sc2ncnc(N3CC[C@@H](N4CCC(O)CC4)[C@H](O)C3)c12 | -2.578
COC(=O)CNC(=O)c1cccc(C(=O)N(C)c2ccccc2)c1 | -13.83
CC(=O)c1csc(-c2csc(Cn3ccc(=O)[nH]c3=O)n2)c1 | -9.484
CC(C)[C@@H]1CN(C2CCN(Cc3ccccc3)CC2)C[C@H]1NS(C)(=O)=O | 57.6
Cc1noc(C)c1CS(=O)(=O)Cc1nc(C2CC2)no1 | -5.953
CSc1ccc(OCCN2CCNC(=O)C2C)cc1 (centres undefined) | 111.5
Cc1ccc(CN2C[C@H](NC(=O)c3nccn3C)[C@H]3OCCC[C@H]32)o1 | 104.4
CC(C)(O)c1cn(C2CCN(c3ncccc3Cl)CC2)nn1 | -4.75
Cc1noc(CCCC(=O)NC(C)c2ccccn2)n1 (centres undefined) | -13.35
CC(C)NC(=O)NC[C@@]1(COc2cnccn2)C[C@@H](O)[C@@H](O)C1.Cl | -2.608
CC(C)NC(=O)CCNC(=O)Nc1cnn(-c2ccccc2Cl)c1 | -14.09
N#CC1(C(=O)N2Cc3cc(-c4cc[nH]n4)ccc3C2c2cnco2)CC1 (centres undefined) | -31.27
CC(=O)Nc1cccc(C(=O)N(C)C(C)Cc2cc(C)ccn2)c1 (centres undefined) | 4.881
CC[C@H]1CN(C(=O)c2cnc(CN3CCCC3)s2)CC[C@@]1(C)O | 12.41
Cn1ncnc1CNc1ccc2c(c1)N(C(=O)OC(C)(C)C)CCC2 | 21.04
CS(=O)(=O)N1CCCC(C(=O)N2CCOc3ccccc32)C1 (centres undefined) | -6.293
CC(C)N1CCC(c2cc(C(F)(F)F)n3ccnc3n2)CC1 | 75.91
Cc1sc2nc(CCN)nc(N3CCC(N4CCCC4)CC3)c2c1C | -8.408
Cc1nccn1CCCN1CCCC(c2nccn2C)C1 (centres undefined) | 103.4

SMILES | Percent Effect [%]
Cc1cnc(NCc2csc(C(C)C)n2)nc1-c1cnn(C)c1 | 93.26
CC(C)(C)c1n[nH]c(C2CN(C(=O)Cn3ccccc3=O)CCO2)n1 (centres undefined) | 103.2
N#Cc1cc2c(nc1SCc1cc(O)nc(O)n1)CCCC2 | 96.26
N[C@@H]1CCCN(C(=O)Cc2c[nH]c3ccccc23)[C@H]1c1ccccc1F | 92.02
CC1CCN(CC(O)CNc2ccccn2)CC1 (centres undefined) | -1.4
COc1ccc(S(=O)(=O)NC2(CC(N)=O)CCC2)cc1 | 1.65
Cc1cc(NCCn2cccn2)n2ncnc2n1 | -4.993
Cc1csc(CNC(=O)NCC(O)c2ccc(F)cc2)n1 (centres undefined) | 8.268
CNC(=O)COc1c(C(C)=O)ccc(Cl)c1Cl | -15.04
CC[C@H](C)[C@H](N)C(=O)Nc1nc(-c2cnc(N(C)C)nc2)cs1 | 89.2
CC(C)C(Sc1nnnn1-c1ccccc1)C(=O)NCc1cccnc1 (centres undefined) | -6.711
CC[C@H](C)[C@H](NC(=O)Cc1csc(-c2cccc(Cl)c2)n1)C(=O)O | -0.2804
CN1CCN(Cc2nc3c(s2)CCCC3)[C@H]2CS(=O)(=O)C[C@H]21 | -12.07
CCn1nccc1C(=O)NC(Cn1cccn1)C(C)(C)C (centres undefined) | 98.31
O=C(CNC(=O)c1cc(Cl)ccn1)Nc1nccs1 | -9.837
CN(C)[C@H]1CCN(c2nc(C(C)(C)C)nc3c2cnn3C)C1 | -2.508
CC(NCc1ccc(C(C)(C)C)cc1)c1ccc(S(C)(=O)=O)cc1 (centres undefined) | 2.046
CCS(=O)(=O)N1CCCC2(CCCC(=O)N2C)C1 (centres undefined) | -13.94
CS(=O)(=O)N1CCOC2(CCCN(c3cnccn3)C2)C1.O=C(O)C(F)(F)F (centres undefined) | -3.383
N#Cc1ccc(N2CCC3(CCCN(c4ccccn4)C3)C2)nc1.O=C(O)C(F)(F)F (centres undefined) | -3.068
COc1ccnc(N2CCC3(CC2)[C@H](O)C[C@@H]3OCCN(C)C)n1 | -4.525
Cc1ccc(CN2CC[C@H]3C(=O)N(Cc4cccnc4)CCO[C@H]3C2)o1.O=C(O)C(F)(F)F.O=C(O)C(F)(F)F | -24.56
CC(C)NC(=O)N1CCC2(CC(=O)N(c3cccc(C#N)c3)C2)C1 (centres undefined) | -3.038
CCCOC1CCCN(C(=O)c2ccc(S(N)(=O)=O)cc2)C1 (centres undefined) | 2.275
Cc1cc(C2CCCN(CCCS(=O)(=O)c3ccccc3)C2)n[nH]1 (centres undefined) | -3.796

SMILES | Percent Effect [%]
CCc1nnc(S(=O)(=O)Cc2cc(Cl)c3c(c2)OCO3)n1C | -5.495
COCC1CN(Cc2cc(C)on2)Cc2cn(CC3CC3)nc21 (centres undefined) | -5.451
NC(=O)C1CCN(C(=O)CCCc2ccc(Cl)c(Cl)c2)CC1 | -6.164
Cn1cc(C(=O)NC[C@H]2OC[C@@H]3CCN(C4CCOCC4)C[C@@H]32)cn1.O=C(O)C(F)(F)F | -10.96
O=C(O)C1CCN(C[C@H]2CC[C@@H](Cc3ccc4c(c3)OCO4)O2)CC1 | 4.381
CCS(=O)(=O)N1CCc2onc(CNc3ncccn3)c2C1 | 3.304
NCC1Cc2cc(-c3nccc(N4CCC(O)CC4)n3)cc(Cl)c2O1 (centres undefined) | -10.94
O=C(O)CSc1nnc(-c2cn[nH]c2)n1-c1ccccc1Cl | -15.15
OCc1cc2ccccc2nc1NCC1CC1 | 2.516
CC(=O)Nc1nc(C(=O)N2CCCC(n3nc(C)cc3C)C2)cs1 (centres undefined) | -2.313
CC(=O)N1CCN(Cc2ccc(C(F)(F)F)cc2F)CC(O)C1 (centres undefined) | -3.674
Cc1ccc(F)c(NC(=O)CCC(=O)N(C)Cc2cc(C3CC3)[nH]n2)c1 | -39.88
CCc1noc(C)c1C(=O)N1CCC2(CCCN(CC(C)(C)C)C2=O)C1 (centres undefined) | 101.6
CCNC(=O)NC1CN(CC(=O)NCc2ccccc2C)C[C@@H]1OC (some centres undefined) | -0.1158
COc1ccc(CN2CCO[C@H]3CN(C(=O)C4CC4)CC[C@H]3C2=O)cc1 | -3.017
COc1ccc(CN2CCn3cc(CN4CCCCC4)nc3C2)cc1.O=C(O)C(F)(F)F.O=C(O)C(F)(F)F | 13.43
CCN(CC)[C@H]1COC[C@@H]2CN(Cc3cnn(C)c3)C[C@@H]21 | 13.67
Cc1nc(CN2CC[C@H]3[C@@H]2CCC(=O)N3c2cnn(C)c2)cs1.O=C(O)C(F)(F)F | 98.36
COC(=O)c1ccc2ccn(CC3CCCCO3)c(=O)c2c1 (centres undefined) | -39.6
NC(=O)c1cccc(CCNCc2cnc(-c3cccs3)s2)c1 | -4.854
C=Cn1ncc(CN2C[C@@H]3CCCN3C[C@H]2CCSC)c1C | -0.7089
CCn1cc(CN2CCCC2c2nc(C(C)C)no2)cc1C#N (centres undefined) | -5.015
CCc1cc(NCCc2cccnc2)n2nc(C)c(C)c2n1 | 15.8
O=C(NCc1nn(-c2ccccc2)c2c1CCC2)N1CCSCC1 | 9.143
CCOc1cccc(CCNC(=O)Cc2ccccc2O)n1 | -26.19

SMILES | Percent Effect [%]
Cc1ccc2c(c1)C1(CC2)CCN(CC(=O)O)CC1.O=C(O)C(F)(F)F | -2.152
COCCC(C)NC(=O)Nc1ccc(N2CCOC2=O)c(OC)c1 (centres undefined) | -2.31
Cc1ccc(NC2CCN(C(=O)Cn3nc(C)cc3C)CC2)nn1 | -9.924
CS(=O)(=O)c1ccc(-c2ccccc2C(=O)O)cc1 | 122
O=C(NC1CCS(=O)(=O)C1)c1cn(C2CC2)c(=O)c2ccccc12 (centres undefined) | 92.4
CCn1cc(NC(=O)NCC(C)(C)N2CCc3ccccc3C2)cn1 | 107.6
Cn1cc(C2(C)CN(Cc3ccc(O)c(Cl)c3)CCO2)cn1 (centres undefined) | -11.09
Cc1nc2n(n1)CC(NCc1cc(Cl)c3c(c1)OCCO3)CC2 (centres undefined) | 95.39
O=C(c1cncs1)N1CCc2[nH]nc(Nc3ccccc3)c2C1 | 117.5
CCN(CC)c1ccc(CNC(=O)c2ccccn2)cn1 | 19.52
CCCc1nnc(C(=O)N(C)Cc2ccc(OC)cc2)o1 | 16.32
CCc1cnc(N2CC[C@H]3[C@@H]2CCC(=O)N3c2cccnc2)nc1.O=C(O)C(F)(F)F.O=C(O)C(F)(F)F | 93.01
COCc1noc(-c2ccc(N3CCCCC3CO)nc2)n1 (centres undefined) | -1.816
NC(=O)Cn1ccc(NC(=O)C2(c3cccc(Cl)c3)CC2)n1 | -4.273
O=C(NCCNS(=O)(=O)c1cccc(Cl)c1)C1CCCO1 (centres undefined) | -1.895
CCC(CNS(N)(=O)=O)Oc1ccccc1F (centres undefined) | -4.298
Cc1ccccc1CNC(=O)CN1CCCC(Cc2nccn2C)C1 (centres undefined) | 107
O=C(CCN1CCOC(C(F)(F)F)C1)NCc1ccccc1Cl (centres undefined) | 4.795
OCCNc1cc(-c2ccncc2)ncn1 | 123.3
O=C(c1cscn1)N1C[C@H]2CN(Cc3nccs3)C[C@H]2C1 | -12.17
Cc1cccc(CN2CC3(CCN(Cc4ccco4)CC3)OCC2=O)n1.O=C(O)C(F)(F)F.O=C(O)C(F)(F)F | 121.1
C[C@]1(O)CCN(Cc2nccs2)C[C@@H]1Oc1cccc(F)c1 | 121.8
CS(=O)(=O)CCNC(=O)C1(c2cccc(Cl)c2)CCCCC1 | 4.174
O=C1CCN(C(=O)NCCc2c[nH]c3ccc(Cl)cc23)CCN1 | 98.23
